Laboratory results taken from the supplement of paper PMC3334620.
Whole data set: some 33,000 sequences, median “E-score (-0.5 to 0.5)” near -0.054, cut for the highest 2% near 0.39. What follows is part of a selection rich in the highest values, with near analogues and random picks from the rest.

target: Ylr278c (UniProt Q05854); assay: PBM E-score (8-mer binding enrichment) (E-score (-0.5 to 0.5)); higher = stronger / more preferred TF binding; conditions: protein concentration: 200 nM; construct: GST-DNA-binding domain
UniProt Q05854, sequence (Q05854 whole entry, the tested form may be a part): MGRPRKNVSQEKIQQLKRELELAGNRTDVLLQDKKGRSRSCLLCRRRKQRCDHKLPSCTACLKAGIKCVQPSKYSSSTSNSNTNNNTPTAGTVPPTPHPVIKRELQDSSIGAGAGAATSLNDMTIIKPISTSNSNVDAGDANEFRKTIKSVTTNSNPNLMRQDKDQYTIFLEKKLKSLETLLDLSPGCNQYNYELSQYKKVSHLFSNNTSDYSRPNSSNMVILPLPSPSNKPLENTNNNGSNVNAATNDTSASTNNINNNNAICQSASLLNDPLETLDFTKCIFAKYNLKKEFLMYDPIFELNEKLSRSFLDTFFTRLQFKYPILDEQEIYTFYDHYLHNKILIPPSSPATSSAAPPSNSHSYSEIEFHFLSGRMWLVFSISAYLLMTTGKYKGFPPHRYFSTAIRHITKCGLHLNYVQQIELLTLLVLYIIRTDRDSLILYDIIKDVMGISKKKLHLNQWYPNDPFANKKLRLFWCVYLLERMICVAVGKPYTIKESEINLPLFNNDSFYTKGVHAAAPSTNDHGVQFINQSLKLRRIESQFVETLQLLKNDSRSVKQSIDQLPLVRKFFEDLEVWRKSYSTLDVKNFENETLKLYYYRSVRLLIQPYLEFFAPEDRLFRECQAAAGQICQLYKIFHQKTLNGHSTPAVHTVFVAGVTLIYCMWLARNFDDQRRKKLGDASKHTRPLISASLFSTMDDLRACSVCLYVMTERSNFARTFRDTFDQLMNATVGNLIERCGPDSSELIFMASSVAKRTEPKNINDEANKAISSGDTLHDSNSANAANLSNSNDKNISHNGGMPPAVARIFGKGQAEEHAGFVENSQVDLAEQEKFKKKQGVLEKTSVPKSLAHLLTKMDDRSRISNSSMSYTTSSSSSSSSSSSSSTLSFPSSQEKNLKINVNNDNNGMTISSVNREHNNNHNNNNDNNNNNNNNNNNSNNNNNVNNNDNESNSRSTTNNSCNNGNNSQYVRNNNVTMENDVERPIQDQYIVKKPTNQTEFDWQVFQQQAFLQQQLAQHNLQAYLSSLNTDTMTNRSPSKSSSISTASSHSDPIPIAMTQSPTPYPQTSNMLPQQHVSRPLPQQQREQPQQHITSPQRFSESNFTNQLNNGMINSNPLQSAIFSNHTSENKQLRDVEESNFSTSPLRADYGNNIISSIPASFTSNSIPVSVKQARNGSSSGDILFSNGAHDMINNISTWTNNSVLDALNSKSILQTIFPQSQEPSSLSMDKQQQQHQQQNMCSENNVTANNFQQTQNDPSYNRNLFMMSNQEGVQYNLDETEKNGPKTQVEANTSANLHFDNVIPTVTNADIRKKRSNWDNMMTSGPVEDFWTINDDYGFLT
Experimental: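 Universal 'all 10-mer' protein binding microarrays (Agilent AMADID 015681) probed with GST-tagged S. cerevisiae TFs (full-length or DBD) made by in vitro transcription/translation (PURExpress), about 100-200 nM. Bound TF was detected with fluorescent anti-GST. Each ungapped 8-mer (which stands for itself and its reverse complement) is scored by the PBM enrichment score (E-score), a modified Wilcoxon-Mann-Whitney statistic from -0.5 to +0.5, computed with the Universal PBM Analysis Suite. Scale: above 0.35 generally sequence-specific binding.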

Sequence	PBM E-score
GGCGGAAC	0.349
CAAGTTAC	0.0544
AACTCCGT	0.486
CCTCGGAG	0.456
ATCCGACG	0.367
ACCCGGCC	0.272
ACTGCATC	-0.142
CGGAGACA	0.39
AGTTGCCG	0.171
ATCCCGCC	0.297
GACTCGGC	0.134
ATCGCTTG	-0.321
ATACCGTC	0.153
AGCCTGGC	-0.226
CGGAACAA	0.427
CGCCGATC	0.377
AGTGAGCC	-0.162
CGGGATTC	0.392
AAATACGG	0.14
CCGGAAGG	0.387
AGGCCGGA	0.419
AATCCGGG	0.417
AACCCGAT	0.29
AGGCGTAT	-0.308
AAGCGCAA	0.0312

Sequence	PBM E-score
AATTAACA	-0.128
GGGAGAAA	0.0906
AAAGCCTA	-0.184
ATTCCGGA	0.46
GCATGGCA	0.0442
AATGCGGA	0.396
CGCGGACA	0.345
TATACCAA	-0.101
AACGCCGG	0.424
GTCCGCGA	0.313
CTTCCGAC	0.273
CTAGCATC	-0.167
CCCGAGGA	0.061
ACCAGATA	-0.0605
AGGATCCC	0.113
CTGGGCAC	-0.183
TACCGGTA	0.246
GGCCGAGA	0.272
CTCCGTGA	0.425
CCCGAAAA	0.294
CTACTTTC	-0.0554
CGGGCGGC	0.31
CTAAACAC	-0.033
GCCCGATA	0.0679
ACCGGACC	0.384

Sequence	PBM E-score
ATTCTCCA	-0.052
ATACGGAA	0.345
AAGTCCGG	0.481
GATGGCCA	-0.102
AAGGGCTG	-0.213
AGGGCTAA	-0.0787
TACCCGCA	0.157
AAAGATTG	-0.146
ACGGGGGA	0.0207
ATAAGACC	0.0726
CGGAAAAG	0.373
CGCATAAC	-0.0515
ATGTTCCG	0.429
ATGCAGAA	-0.16
TAGCCGAA	0.141
ATTAGGGA	-0.0669
CAGGAGAA	0.0274
ATCCGAAA	0.368
AACGGACC	0.251
CGTCCGTA	0.189
ACAGGGCC	0.0175
ATTTTAAA	0.0686
TAGGAGCA	-0.184
AAGCCGGT	0.333
ATCTCCCA	0.0776

Sequence	PBM E-score
CTGAGCGC	-0.145
ATTTCCCC	0.127
CGCGGAGA	0.428
GTTTCGTA	0.0178
AAATCTTA	-0.149
TGGAGAAA	-0.0369
CTGAGTTA	-0.248
ACTCATGG	-0.191
CAGCGGAA	0.359
GTGCCTTA	-0.129
CCGGGGCG	0.42
AACCGGAT	0.367
ATTTCTGC	0.184
GACCGGAA	0.389
AACTGCCA	-0.249
CGGACCGC	0.392
AGACTCCG	0.418
AAGGCACA	-0.231
CTCCGTAA	0.41
AAGGCATT	-0.246
AAAAGATC	-0.0655
GGGCAACA	0.0452
CACTCCCG	0.193
GGAACGGA	0.398
AGAAGAGG	-0.194

Sequence	PBM E-score
ACCGACAA	0.199
ACGGGATA	0.261
GTAAATGA	0.024
AGGATTTC	0.0497
GGGAACTA	0.11
AGCGTCTG	-0.136
GCAACCAC	0.00041
ATGTTCTG	-0.11
CAAGTGCA	-0.362
ACGCATGC	-0.0181
ATCCGATC	0.37
CAACACCG	0.212
GCGGCCGA	0.188
GCCCGGTA	0.26
ACGGAACA	0.27
CCTTTCGC	0.0666
GACTCCAC	-0.0152
AGACCGAT	0.163
ACGCCGTA	0.0546
AATCCAGT	0.108
CCCCCGGA	0.395
CTCAAGTC	-0.225
CGGAGTTA	0.493
CTGAGCTC	0.0823
ATATTCCC	0.277

Sequence	PBM E-score
CCGCCCCC	0.168
GTCCGTCA	0.289
CCCCTTAG	0.0521
AAGTCCTC	0.122
CTGGAGTA	-0.0695
CACTGGCC	-0.0953
CGGGAATA	0.374
ACTCCGGA	0.494
AAGATTCT	-0.242
GTTTAGGA	-0.122
GATTCCCA	0.0255
AACTCCTC	0.0657
CCGGTAAG	0.337
CGCCCGGA	0.435
AAGTCGCT	-0.163
CTTTCATC	-0.135
AACGGAAC	0.322
CACCCCAA	-0.0388
TCCGGGCA	0.406
CATCTCCG	0.463
TGCCGTAA	-0.0603
CGTAGAAC	-0.0134
GCGAGTCA	-0.0556
CCAATGTC	-0.156
AGGAGTTA	0.232

Sequence	PBM E-score
CTTTTGCC	0.093
AAGCCGGC	0.372
CAGGGCGC	0.0102
TGATCTAA	-0.15
GTCCGAAC	0.401
ATGCAGCG	0.0411
CCGCGCCA	0.182
AACATAGC	-0.0617
CTTACCTC	-0.0434
AACCCGGG	0.319
CGGAGTCA	0.457
AGCTCCCG	0.0891
CGCTCCGA	0.432
AGGACAAA	-0.0109
CCCCAGAA	0.00338
AGACTCCC	-0.167
ATGTCCGC	0.403
ACTCGCAT	-0.0232
AAACCGGT	0.204
CTGGAGTC	-0.0908
GTCCGACA	0.393
CCGGATCA	0.385
GGGAGAAC	-0.0233
AGATCCGG	0.41
GCGCAGCC	0.0388

Sequence	PBM E-score
CCTCCAAG	-0.202
CAGCCGGC	0.296
ACATCCGA	0.356
AGCCGGGG	0.26
GGCCGGCC	0.372
ATGCTGCA	-0.178
CTTCGGAA	0.419
ATGCGATA	-0.0857
ATCCGTCA	0.159
CCCGGCGG	0.396
TCCGAGGA	0.401
CACTCCGG	0.46
AGCTCCGC	0.436
GAAACCTC	0.0208
CCGGAGGA	0.465
CCCTTTAA	-0.0852
GTTTCGAA	-0.0713
GCAGTCGA	-0.0263
GATCTGGC	0.0483
CCAGTAGC	0.181
CAAGCCGG	0.263
GCCCGAAC	0.215
AGTCCGTC	0.381
CGCAGGGC	0.049
CGCCAGAC	-0.153

Sequence	PBM E-score
CTCAGGAG	-0.171
GGGTCGCA	0.139
ACCCGGAC	0.396
GCTCCGGA	0.464
ACTCAAAG	-0.129
AAGGAGAT	0.0883
ACACCGTA	0.102
CGACGGAG	0.421
GTCCGCAC	0.308
GGAGGTTA	0.101
AGCATAGG	-0.11
CGCGCGGA	0.398
ACCGGAAA	0.369
AGGAGCGA	-0.0963
CCTATCAC	-0.119
ACTCTCCA	-0.0794
AATACCGT	0.211
GCAAGTGC	-0.274
CCTCCGAC	0.405
GCTCCGAC	0.374
CCCCCGGG	0.296
